Source: PubChem BioAssay (NCATS)
Several values for one entry are separate records, joined by “and”; a condition that tells them apart may be missing. Equal entries are not always repeated. Unmarked numbers belong to inactive results. Inconclusive results are not listed. A call without a number means that no potency is given here. Activity calls are given as the source filed them. Unless noted, the call rests on the fitted dose curve; in most records, active means well fitted curve in the direction sought with a large enough effect; inconclusive means small, poorly fitted or top-dose-only effect, or another doubt; inactive means no such curve, though single readings can be large; an effect the other way counts as inactive or inconclusive.

What was measured:
[1] = qHTS Assay for Identification of Small Molecule Agonists for Thrombopoietin (TPO) Signaling Pathway (AID 917)
In short: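 IL-3-dependent murine pro-B Ba/F3 cells, stably transfected with human TPO receptor and GpIIb-promoter luciferase, are incubated 24 hrs at 37 C with test compound and 26 pM TPO; luciferase signal is read after 10 min at room temperature.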

[2] = molecular target: Muscarinic acetylcholine receptor M1 (Rattus norvegicus) (UniProt P08482); experiment: qHTS Assay for Antagonists of Acetylcholine Muscarinic M1 Receptor: Measurement of IP-One Response (AID 944); further: nearly all actives have a fitted effect of over 75% in size; further: potency means the concentration at half of the fitted maximal effect
In short: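 M1-CHO (rat), 2000 cells/well, overnight recovery; cpd 10 min; carbachol EC80 (200 nM), 30 min, HEPES buffer + 50 mM LiCl pH 7.4; IP-One HTRF, Ex 337, Em 620/665 nm.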

[3] = molecular target: Pyruvate kinase (Leishmania mexicana) (UniProt Q27686); experiment: qHTS Validation Assay for Inhibitors of Leishmania Mexicana Pyruvate Kinase (AID 945)
In short: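 Purified LmPYK (E451W mutant, 0.2 nM) was incubated 1 h at room temperature with 0.5 mM PEP and 0.1 mM ADP in 50 mM imidazole pH 7.2, 50 mM KCl, 7 mM MgCl2; ATP formed was read by PKLight luminescence, normalized to DMSO wells.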

[4] = molecular target: Alpha-galactosidase A (Homo sapiens) (UniProt P06280); experiment: Counterscreen for Glucocerebrosidase Inhibitors: qHTS Assay for Human alpha-Galactosidase at pH 4.5 (AID 992)
In short: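 Quantitative HTS: compounds tested from 0.7 nM up to 77 uM against 2 nM enzyme with 80 uM 4-MU alpha-D-galactopyranoside. The 20 min room-temperature reaction is stopped with 1M NaOH/1M glycine, pH 10.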

[5] = molecular target: Cytochrome P450 2D6 (Homo sapiens) (UniProt P10635); experiment: qHTS Assay for Inhibitors and Substrates of Cytochrome P450 2D6 (AID 891); further: nearly all actives have a fitted effect of over 60% in size; further: potency means the concentration at half of the fitted maximal effect
In short: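 Human CYP2D6 (5 nM) with 30 uM Luciferin-ME EGE (at Km) in 100 mM KPO4, compound preincubated 10 min, then NADPH regeneration system for 60 min at room temperature. Luciferin read by luminescence; normalized to 1.43 uM quinidine.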

[6] = qHTS Assay for Identification of Small Molecule Antagonists for Thrombopoietin (TPO) Signaling Pathway (AID 918); details: TPO-dependent cell signaling reporter, antagonist mode; further: potency means the concentration at half of the fitted maximal effect; nearly all actives have a fitted effect of over 60% in size
In short: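 Ba/F3 (murine, hTPO-R, GPIIb-luc reporter); overnight IL-3 withdrawal; cpd + TPO 26 pM final (EC50); 24 h 37 C/5% CO2; Steadylite luminescence after 10 min RT.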

[7] = molecular target: Rap guanine nucleotide exchange factor 3 (Homo sapiens) (UniProt O95398); experiment: Confirmatory qHTS for antagonist of cAMP-regulated guanine nucleotide exchange factor 3 (EPAC1) (AID 1645880); further: nearly all actives have a fitted effect of over 55% in size
In short: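 Nucleotide exchange uses 100 nM EPAC1, 250 nM RAP1B-BODIPY-GDP and 50 uM GDP, with compounds in a concentration-titration series. After 5 min at room temperature, fluorescence (480 nm ex/540 nm em) is read every 5 min for 30 min. Data are normalized to control ATA and DMSO.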

[8] = molecular target: Rap guanine nucleotide exchange factor 3 (Homo sapiens) (UniProt O95398); experiment: Confirmatory qHTS for agonist of cAMP-regulated guanine nucleotide exchange factor 3 (EPAC1) (AID 1645881);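 further: EPAC1 catalysed release of BODIPY-GDP from Rap1B seen as fluorescence loss; nearly all actives have a fitted effect of over 75% in size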
[9] = molecular target: Rap guanine nucleotide exchange factor 4 (Homo sapiens) (UniProt Q8WZA2); experiment: Confirmatory qHTS for agonist of cAMP-regulated guanine nucleotide exchange factor 4 (EPAC2) (AID 1645884);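 further: nucleotide exchange releases bodipy-GDP from Rap1 and this lowers its fluorescence; nearly all actives have a fitted effect of over 65% in size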
[10] = Confirmation and Secondary Assay for Modulators of Hemoglobin Beta Chain Splicing at IVS2 654 locus (AID 910);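 further: HeLa cells stably carrying EGFP split by mutant beta-globin IVS2-654 intron; per-well total GFP intensity by laser scanning cytometry after 2-day treatment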
In short: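 Readout: per-well total peak green fluorescence (488 nm ex, 500–520 nm em) from objects 5–250 µm, reflecting correct splicing of an EGFP-654 reporter. Compounds were applied for 2 days at 37 °C to overnight-plated HeLa EGFP-654 cells; controls were DMSO and 500 nM IVS2-654 PNA.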

[11] = Confirmation and Secondary Assay for Modulators of Hemoglobin Beta Chain Splicing at IVS2 705 locus (AID 930);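 further: HeLa cells stably expressing the EGFP-705 splicing reporter; series mostly up to about 46 µM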
In short: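 Restored EGFP fluorescence after 2-day compound exposure reports splicing correction in IVS2-705 EGFP reporter HeLa cells; positive control was 500 nM splice-blocking PNA oligo. Signal measured as well total peak GFP intensity (488 nm excitation).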

[12] = molecular target: Rap guanine nucleotide exchange factor 4 (Homo sapiens) (UniProt Q8WZA2); experiment: Confirmatory qHTS for antagonist of cAMP-regulated guanine nucleotide exchange factor 4 (EPAC2) (AID 1645885); further: potency means the concentration at half of the fitted maximal effect; nearly all actives have a fitted effect of over 25% in size
[13] = molecular target: Bile acid receptor (Homo sapiens) (UniProt Q96RI1); experiment: qHTS assay for small molecule antagonists of farnesoid X receptor signaling (AID 588526; calls by dose curve)
In short: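 Beta-lactamase reporter antagonist mode: HEK293T FXR-UAS-bla cells, titrated compound, CDCA stimulation, 16 h 37 C, CCF4 dye 2 h RT. Data normalized to CDCA 50 uM and DMSO; Hill-fit IC50.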

[14] = molecular target: Glucocorticoid receptor (Homo sapiens) (UniProt P04150); experiment: qHTS assay for small molecule agonists of glucocorticoid receptor signaling (AID 588532; active means well fitted curve in the direction sought with a large enough effect in the signal ratio, with a control signal flat; the % refers to the signal ratio); details: HeLa MMTV-bla, beta-lactamase ratio, agonist, 18 h; hits give high values; percent of dexamethasone control, DMSO zero
In short: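 Quantitative HTS using CellSensor MMTV-bla HeLa cells in charcoal/dextran-treated serum; compounds tested up to 92 uM. After 18 h at 37 C, CCF4 dye reported reporter induction.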

[15] = molecular target: Peroxisome proliferator-activated receptor gamma (Homo sapiens) (UniProt P37231); experiment: qHTS assay for small molecule agonists of peroxisome proliferator-activated receptor gamma signaling (AID 588536; active means well fitted curve in the direction sought with a large enough effect in the signal ratio, with a control signal flat, not every such curve was filed as active; the % refers to the signal ratio)
In short: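 Ratiometric blue/green fluorescence (405 nm excitation; 460 and 530 nm emission) from CCF4-loaded HEK293 reporter cells serves as signal. Exposure to test compounds lasts 16 h at 37 C in medium containing 1% charcoal/dextran-treated serum.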

[16] = molecular target: Tyrosine-protein kinase Yes (Homo sapiens) (UniProt P07947); experiment: qHTS for small molecule inhibitors of Yes1 kinase: Primary Screen (AID 686947); further: potency means the concentration at half of the fitted maximal effect; nearly all actives have a fitted effect of over 60% in size
In short: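 Yes1 (4 nM) preincubated 20 min with compound, then 60 min room-temperature reaction with 0.1 mM ATP and 0.3 mg/mL poly(E4Y) in pH 7.5 Tris, 10 mM MgCl2. ADP measured by ADP-Glo luminescence, normalised to enzyme/no-enzyme controls.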

[17] = qHTS for small molecule inhibitors of Yes1 kinase: Counter Assay (AID 686950);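 further: no kinase present so only ADP-Glo detection of a fixed ADP amount is tested; luminescence from ADP-Glo reporting ADP in a fixed ATP and ADP mixture; series mostly up to about 77 µM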
In short: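 Luminescence read-out from ADP-Glo quantifies a fixed ADP amount (0.02 mM ADP with 0.08 mM ATP) after 60 min at room temperature; signal is normalized between DMSO wells with ATP/ADP and with 0.1 mM ATP alone.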

[18] = molecular target: Glutathione peroxidase 1 (Homo sapiens) (UniProt P07203); experiment: Primary qHTS Assay for Inhibitors of Recombinant Selenoprotein Glutathione Peroxidase 1 (GPX1) (AID 1845191); further: nearly all actives have a fitted effect of over 65% in size
In short: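 10 nM GPX1 + cpd, 30 min RT; start w/ 1 mM GSH, 0.5 mM cumene hydroperoxide, 0.5 mM NADPH, 100 nM GR, 0.01% BSA; buffer 50 mM Tris-HCl pH 7.5, 2 mM EDTA, 150 mM NaCl; Fl 340/450, 0 & 15 min.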

Sequence of Cytochrome P450 2D6 (Homo sapiens) (P10635 whole entry, looked up): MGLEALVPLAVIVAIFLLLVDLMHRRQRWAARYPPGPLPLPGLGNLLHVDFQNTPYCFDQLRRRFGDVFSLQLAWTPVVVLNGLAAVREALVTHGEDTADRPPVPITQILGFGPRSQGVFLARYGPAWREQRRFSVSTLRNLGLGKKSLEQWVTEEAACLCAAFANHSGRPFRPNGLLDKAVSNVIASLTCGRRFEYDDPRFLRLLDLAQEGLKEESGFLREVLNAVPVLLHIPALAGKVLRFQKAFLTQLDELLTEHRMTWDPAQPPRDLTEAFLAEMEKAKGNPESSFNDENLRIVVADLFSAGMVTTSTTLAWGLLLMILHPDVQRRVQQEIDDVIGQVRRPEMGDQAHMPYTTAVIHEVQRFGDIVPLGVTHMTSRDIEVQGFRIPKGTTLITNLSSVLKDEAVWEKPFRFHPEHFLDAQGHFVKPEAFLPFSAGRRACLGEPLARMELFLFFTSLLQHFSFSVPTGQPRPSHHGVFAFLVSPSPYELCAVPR
Sequence of Pyruvate kinase (Leishmania mexicana) (Q27686 2-499 E452W): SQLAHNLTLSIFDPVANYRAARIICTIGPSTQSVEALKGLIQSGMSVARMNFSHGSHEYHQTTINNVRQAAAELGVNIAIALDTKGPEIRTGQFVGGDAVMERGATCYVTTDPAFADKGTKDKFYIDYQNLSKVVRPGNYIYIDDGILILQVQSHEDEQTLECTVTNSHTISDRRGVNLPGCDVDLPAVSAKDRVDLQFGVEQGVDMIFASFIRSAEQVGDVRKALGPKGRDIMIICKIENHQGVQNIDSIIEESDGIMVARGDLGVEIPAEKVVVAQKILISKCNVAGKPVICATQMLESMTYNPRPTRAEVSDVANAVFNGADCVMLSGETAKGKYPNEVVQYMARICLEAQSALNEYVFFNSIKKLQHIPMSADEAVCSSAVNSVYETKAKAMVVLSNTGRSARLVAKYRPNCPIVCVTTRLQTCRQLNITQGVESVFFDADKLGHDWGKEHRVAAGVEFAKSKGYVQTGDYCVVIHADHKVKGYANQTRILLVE
Sequence of Alpha-galactosidase A (Homo sapiens) (P06280 whole entry, looked up): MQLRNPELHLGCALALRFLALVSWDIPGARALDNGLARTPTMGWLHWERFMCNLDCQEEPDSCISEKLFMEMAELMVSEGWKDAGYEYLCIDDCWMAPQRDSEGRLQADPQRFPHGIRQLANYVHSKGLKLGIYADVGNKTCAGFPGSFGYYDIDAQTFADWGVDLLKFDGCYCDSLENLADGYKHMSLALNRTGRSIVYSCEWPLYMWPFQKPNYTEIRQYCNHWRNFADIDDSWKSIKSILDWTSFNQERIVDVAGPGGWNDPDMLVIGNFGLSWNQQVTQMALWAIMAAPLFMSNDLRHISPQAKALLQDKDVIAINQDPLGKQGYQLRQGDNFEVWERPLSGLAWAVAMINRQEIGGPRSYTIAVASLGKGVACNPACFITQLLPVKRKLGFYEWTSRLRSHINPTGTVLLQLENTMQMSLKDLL
Sequence of Rap guanine nucleotide exchange factor 3 (Homo sapiens) (O95398 whole entry, looked up): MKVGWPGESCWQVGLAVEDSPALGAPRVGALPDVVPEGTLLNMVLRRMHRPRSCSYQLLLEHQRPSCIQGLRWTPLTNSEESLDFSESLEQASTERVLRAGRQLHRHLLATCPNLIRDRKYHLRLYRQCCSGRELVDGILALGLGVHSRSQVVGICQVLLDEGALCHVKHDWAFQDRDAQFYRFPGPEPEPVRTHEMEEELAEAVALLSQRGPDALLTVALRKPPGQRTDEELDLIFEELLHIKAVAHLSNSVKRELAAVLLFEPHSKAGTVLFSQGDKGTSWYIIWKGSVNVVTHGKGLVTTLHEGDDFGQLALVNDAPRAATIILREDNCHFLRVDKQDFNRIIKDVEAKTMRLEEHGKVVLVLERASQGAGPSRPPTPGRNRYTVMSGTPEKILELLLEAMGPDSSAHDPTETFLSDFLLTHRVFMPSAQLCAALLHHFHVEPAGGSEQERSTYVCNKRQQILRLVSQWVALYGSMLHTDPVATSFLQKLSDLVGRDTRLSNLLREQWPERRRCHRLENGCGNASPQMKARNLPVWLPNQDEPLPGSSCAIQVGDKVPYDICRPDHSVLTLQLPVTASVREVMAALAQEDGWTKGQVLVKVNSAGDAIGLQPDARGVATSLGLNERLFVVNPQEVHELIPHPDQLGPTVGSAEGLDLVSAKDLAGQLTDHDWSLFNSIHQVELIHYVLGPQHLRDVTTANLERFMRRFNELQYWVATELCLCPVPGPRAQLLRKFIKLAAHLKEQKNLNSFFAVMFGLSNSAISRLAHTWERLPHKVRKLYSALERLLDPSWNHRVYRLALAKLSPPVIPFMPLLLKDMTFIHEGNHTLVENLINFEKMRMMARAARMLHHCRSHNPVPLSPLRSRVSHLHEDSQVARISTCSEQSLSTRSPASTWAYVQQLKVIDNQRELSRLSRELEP
Sequence of Rap guanine nucleotide exchange factor 4 (Homo sapiens) (Q8WZA2 whole entry, looked up): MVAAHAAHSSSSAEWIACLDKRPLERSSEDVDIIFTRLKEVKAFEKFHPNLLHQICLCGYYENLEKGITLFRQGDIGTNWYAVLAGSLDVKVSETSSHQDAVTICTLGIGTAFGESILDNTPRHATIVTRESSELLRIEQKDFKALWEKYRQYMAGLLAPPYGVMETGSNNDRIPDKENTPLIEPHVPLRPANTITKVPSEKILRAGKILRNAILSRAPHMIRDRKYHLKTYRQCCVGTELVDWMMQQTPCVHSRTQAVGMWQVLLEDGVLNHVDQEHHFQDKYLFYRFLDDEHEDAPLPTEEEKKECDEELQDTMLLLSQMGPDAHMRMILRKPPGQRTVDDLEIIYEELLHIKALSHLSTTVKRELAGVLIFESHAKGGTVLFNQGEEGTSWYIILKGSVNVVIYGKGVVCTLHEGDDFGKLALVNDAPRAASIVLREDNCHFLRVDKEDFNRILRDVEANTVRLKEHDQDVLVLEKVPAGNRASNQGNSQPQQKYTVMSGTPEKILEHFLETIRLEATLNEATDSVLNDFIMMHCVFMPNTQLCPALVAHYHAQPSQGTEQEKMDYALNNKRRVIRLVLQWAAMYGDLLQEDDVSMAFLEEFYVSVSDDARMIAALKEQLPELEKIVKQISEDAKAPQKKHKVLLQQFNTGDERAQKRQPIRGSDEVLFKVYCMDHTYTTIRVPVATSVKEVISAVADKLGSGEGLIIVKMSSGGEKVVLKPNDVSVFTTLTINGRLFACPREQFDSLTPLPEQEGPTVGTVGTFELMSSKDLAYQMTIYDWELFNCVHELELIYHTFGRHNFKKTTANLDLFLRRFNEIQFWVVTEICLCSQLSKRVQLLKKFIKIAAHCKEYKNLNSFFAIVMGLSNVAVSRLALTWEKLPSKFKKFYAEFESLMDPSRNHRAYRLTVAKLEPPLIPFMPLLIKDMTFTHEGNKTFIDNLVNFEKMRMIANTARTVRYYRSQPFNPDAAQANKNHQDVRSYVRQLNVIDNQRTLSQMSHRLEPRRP
Sequence of Muscarinic acetylcholine receptor M1 (Rattus norvegicus) (P08482 whole entry, looked up): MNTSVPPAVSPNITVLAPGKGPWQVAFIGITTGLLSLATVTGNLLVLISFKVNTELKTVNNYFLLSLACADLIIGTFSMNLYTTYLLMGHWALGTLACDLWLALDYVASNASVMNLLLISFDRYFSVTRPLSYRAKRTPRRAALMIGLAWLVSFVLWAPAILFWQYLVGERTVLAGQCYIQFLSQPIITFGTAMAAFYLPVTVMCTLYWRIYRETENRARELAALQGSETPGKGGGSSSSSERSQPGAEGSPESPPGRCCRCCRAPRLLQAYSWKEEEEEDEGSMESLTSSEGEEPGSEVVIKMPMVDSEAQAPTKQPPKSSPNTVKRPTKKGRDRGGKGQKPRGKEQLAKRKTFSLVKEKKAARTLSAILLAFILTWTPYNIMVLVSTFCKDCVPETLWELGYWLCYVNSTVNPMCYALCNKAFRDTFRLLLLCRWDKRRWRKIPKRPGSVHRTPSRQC
Sequence of Peroxisome proliferator-activated receptor gamma (Homo sapiens) (P37231 whole entry, looked up): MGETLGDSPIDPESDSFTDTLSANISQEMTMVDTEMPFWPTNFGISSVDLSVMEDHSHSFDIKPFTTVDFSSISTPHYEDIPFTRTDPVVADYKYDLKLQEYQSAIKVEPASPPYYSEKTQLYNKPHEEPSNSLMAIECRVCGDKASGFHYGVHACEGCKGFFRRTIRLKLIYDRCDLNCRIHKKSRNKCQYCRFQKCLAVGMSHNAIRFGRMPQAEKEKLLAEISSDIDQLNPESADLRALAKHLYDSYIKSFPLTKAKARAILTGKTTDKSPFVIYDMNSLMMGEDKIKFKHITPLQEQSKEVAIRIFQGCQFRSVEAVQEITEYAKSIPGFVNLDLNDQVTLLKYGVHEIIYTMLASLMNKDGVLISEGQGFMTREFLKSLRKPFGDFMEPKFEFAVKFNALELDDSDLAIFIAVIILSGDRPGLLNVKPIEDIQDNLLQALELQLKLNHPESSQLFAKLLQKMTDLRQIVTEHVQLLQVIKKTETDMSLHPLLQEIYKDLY
Sequence of Glutathione peroxidase 1 (Homo sapiens) (P07203 whole entry, looked up): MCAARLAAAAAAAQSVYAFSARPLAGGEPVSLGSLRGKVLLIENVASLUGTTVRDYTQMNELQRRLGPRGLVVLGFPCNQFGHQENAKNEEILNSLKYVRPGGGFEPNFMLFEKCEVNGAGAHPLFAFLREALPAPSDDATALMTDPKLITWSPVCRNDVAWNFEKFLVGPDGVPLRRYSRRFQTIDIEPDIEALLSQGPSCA
Sequence of Bile acid receptor (Homo sapiens) (Q96RI1 whole entry, looked up): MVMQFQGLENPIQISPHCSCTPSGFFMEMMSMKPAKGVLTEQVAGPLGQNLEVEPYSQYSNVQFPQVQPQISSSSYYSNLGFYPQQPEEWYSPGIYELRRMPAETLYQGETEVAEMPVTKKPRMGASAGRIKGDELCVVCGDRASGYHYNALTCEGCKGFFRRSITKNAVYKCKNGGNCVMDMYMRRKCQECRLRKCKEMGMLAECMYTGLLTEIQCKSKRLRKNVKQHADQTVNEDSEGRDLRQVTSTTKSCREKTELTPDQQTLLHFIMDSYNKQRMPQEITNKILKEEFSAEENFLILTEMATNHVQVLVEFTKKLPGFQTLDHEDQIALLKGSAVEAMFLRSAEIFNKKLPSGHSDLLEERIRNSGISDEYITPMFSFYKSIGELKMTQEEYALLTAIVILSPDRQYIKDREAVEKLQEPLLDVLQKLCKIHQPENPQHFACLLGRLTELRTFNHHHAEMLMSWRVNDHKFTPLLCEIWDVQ

## CNCC[C@H](Oc1ccccc1OC)c1ccccc1
[1]
  Potency: inactive
[2]
  Potency: 11.2 µM (active)
[3]
  Potency: inactive
[4]
  outcome: inactive

## C=CCN1CCc2cc(O)c(O)cc2[C@H](c2ccccc2)C1
[5]
  Potency: 0.398 µM (active)
[6]
  Potency: 5.01 µM (active)
[2]
  Potency: inactive
[4]
  outcome: inactive

## CC[C@H](C)C(=O)O[C@H]1CCC=C2C=C[C@H](C)[C@H](CC[C@@H]3C[C@H](O)CC(=O)O3)[C@H]21
[1]
  Potency: inactive
[3]
  Potency: inactive
[7]
  Potency: inactive
[8]
  outcome: inactive
[9]
  outcome: inactive

## CCCCOc1cc(C[C@@H]2CNC(=O)N2)ccc1OC
[10]
  outcome: inactive
[1]
  Potency: inactive
[11]
  outcome: inactive
[2]
  Potency: inactive

## CCC(C)(C)C(=O)O[C@@H]1C[C@@H](C)C=C2C=C[C@H](C)[C@H](CC[C@@H]3C[C@@H](O)CC(=O)O3)[C@H]21
[8]
  outcome: inactive
[9]
  outcome: inactive
[12]
  Potency: 49.4 µM (active)

## CCN(Cc1ccncc1)C(=O)[C@@H](CO)c1ccccc1
[5]
  Potency: inactive
[10]
  outcome: inactive
[1]
  Potency: inactive
[11]
  outcome: inactive
[3]
  Potency: inactive

## CCOC(=O)C1=C(C)NC(C)=C(C(=O)OC)[C@H]1c1cccc([N+](=O)[O-])c1
[10]
  outcome: inactive
[11]
  outcome: inactive
[3]
  Potency: inactive
[4]
  outcome: inactive
[7]
  Potency: inactive
[8]
  outcome: inactive

## CC(=O)[C@H]1[C@H](C#N)C[C@H]2[C@@H]3CC=C4C[C@@H](O)CC[C@]4(C)[C@H]3CC[C@@]21C
[13]
  outcome: inactive
[14]
  activation: -8.47% and 3.7%
[15]
  outcome: inactive

## C[C@@H](/C=C\c1cccc(Oc2ccc(F)cc2)c1)N(O)C(N)=O
[1]
  Potency: inactive
[2]
  Potency: inactive
[3]
  Potency: inactive
[7]
  Potency: inactive
[8]
  outcome: inactive
[12]
  Potency: 44.1 µM (active)

## Fc1ccc(-c2nc3n(c2-c2ccncc2)CCS3)cc1
[16]
  Potency: 0.519 µM (active)
[17]
  outcome: inactive
[18]
  Potency: inactive

## N[C@H](Cc1ccc(Cl)cc1)C(=O)O
[5]
  Potency: inactive
[10]
  outcome: inactive
[11]
  outcome: inactive
[3]
  Potency: inactive
[4]
  outcome: inactive

## CC(C)[C@H](CO)Nc1nc(Nc2cc(N)cc(Cl)c2)c2ncn(C(C)C)c2n1
[8]
  outcome: inactive
[9]
  outcome: inactive

## CCCCCCCCCCCCCCCC(=O)N[C@H](CN1CCOCC1)[C@H](O)c1ccccc1
[18]
  Potency: inactive
